Only some compounds are listed: those with a hit (about 14% of all), similar ones and a draw of the others.
Lassa entry inh: Lassa virus entry inhibition | actives 1.2% (n = 300,000) | Potency, µM (highest dose often 37.9 µM), most hits filed as inhibitors | Lassa virus pseudotype entry inhibition, cell reporter | AID 540256; calls by dose curve; tested in HEK293 cells; also: nearly all actives have a fitted effect of over 50% in size
Pf growth 48h: inhibits P. falciparum growth in the first generation, 48 h. AID 504832. actives 5.9% (n = 310,000). P. falciparum luciferase growth in erythrocytes, 48 h. Potency, µM (highest dose often 28.7 µM), most hits filed as inhibitors
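Compounds are pin-transferred into medium, infected erythrocytes (2% hematocrit, 0.1% parasitemia final) are added, and plates sit one parasite generation at 37 C in 5% CO2. Detection reagent is then added and luminescence measured.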
HCMV antiviral: blocks human cytomegalovirus replication | activity change, negative = inhibition, % at 57.5 µM | HFF cells, HCMV-luciferase reporter, 72 h; active compounds read low | AID 1259415 | actives 4.5% (n = 410,000); in the data active = activity change below about -60%; inconclusive = no clear call, values can overlap the other calls; inactive = above about -39%
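Cell-based, HFFs, 1000 cells/well, 16 h 37C; cpds in DMSO + HCMV-luc, MOI 1 PFU/cell; 72 h 37C; OneGlo luminescence after 5 min RT; norm. to buffer vs Salinomycin 10uM.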
MARV entry inh: Marburg virus entry inhibition; Marburg virus pseudotyped entry inhibition, cell reporter; Potency, µM (highest dose often 37.8 µM), actives largely listed as inhibitors; actives 1.8% (n = 300,000); AID 540276; calls by dose curve; tested in HEK293 cells
Pf growth 96h: inhibits malaria parasite growth, 96 h. P. falciparum luciferase reporter growth, 96 h. actives 6.9% (n = 320,000). Potency, µM (series often up to 28.7 µM), hits mostly inhibitors
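Readout is luminescence from an integrated firefly luciferase in P. falciparum. Red cells, 2% hematocrit and 0.05% parasitemia final, were cultured with compound through two parasite generations (96 hours) at 37 C, 5% CO2.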
HCV inh: HCV inhibition; Huh7.5.1 HCVcc-Cre infection, luciferase reporter, 44 h; Potency, µM (top dose mostly 41.8 µM), actives largely listed as inhibitors; actives 3.4% (n = 340,000)
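Seed cells (1,000/well) for 4 h; treat with compound and infect with HCVcc-Cre, moi about 0.5. Incubate 44 h, then detect luciferase activity.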
Hits are given with their value; – = inactive; ? = inconclusive; · = no result given; [ ] = dose if it differs, or a comment. Unless noted, calls follow the shape of the dose curve; as a rule, active = well fitted inhibition curve with a large enough effect; inconclusive = small, poorly fitted or top-dose-only effect, or another doubt; inactive = no such curve, though single readings can be large or run the other way.

SMILES | Lassa entry inh | Pf growth 48h | HCMV antiviral | MARV entry inh | Pf growth 96h | HCV inh
O=C(/C=C/c1ccc(F)cc1)NC(=S)NNC(=O)c1cnccn1 | ? | 3.3µM | – | ? | 8.3µM | ?
CCOC(=O)C1=CN(c2cccc(F)c2)C=C(C(=O)OCC)C1c1cc(OC)c(O)c([N+](=O)[O-])c1 | ? | 10.4µM | – | – | ? | –
CC1(C)CC(=O)C([N+](=O)[O-])=C(NCCCO)C1 | – | – | – | ? | 11.7µM | –
Cc1ccc(-n2c(O)c(/C=C3/C(c4ccccc4)=Nc4ccccc43)c(=O)[nH]c2=O)cc1 | – | 8.3µM | – | ? | 7.4µM | ?
CCOc1ccc(NC(=O)c2ccccc2NC(=O)CNC2CCCC(C)C2C)cc1 (stereo not drawn) | · | · | -65.6 | · | · | –
Cc1ccc(/C(N)=N/OC(=O)N2CCOCC2)cc1 | ? | ? | -85 | 15µM | 1µM | ?
O=C(COC(=O)c1cc([N+](=O)[O-])ccc1N1CCOCC1)c1ccc(F)cc1 | · | ? | – | · | ? | ?
CCN(CC)C(=O)c1ccc(NC(=O)c2cccc(S(=O)(=O)N3CCN(Cc4ccccc4)CC3)c2)cc1 | – | 10.4µM | -77.9 | ? | 11.7µM | 6.31µM
CCN(CC)C(=O)[C@H]1CC(CC(=O)NCc2cccc(C(F)(F)F)c2)C(=O)N2CCc3c([nH]c4ccccc34)[C@]12C (stereo partly drawn) | · | · | – | · | · | 13µM
NNc1nc2sc3c(c2c(=O)n1C1CCCCC1)CCN(Cc1ccccc1)C3 | – | ? | – | – | 1.17µM | –
CCc1cc2c(nc1CC)CCN(CC/C(C)=N/OC[C@@H](O)[C@H]1O[C@@H]3OC(C)(C)O[C@@H]3[C@H]1O)C2 | · | · | · | – | · | ·
CC(C(=O)N1CCc2ccccc21)N1CCN(S(=O)(=O)c2cccc(C(F)(F)F)c2)CC1 (stereo not drawn) | · | 12µM | – | · | 13µM | –
Cc1ccc(NC(=O)c2oc3ccc(S(=O)(=O)N4CCC5(CC4)OCCO5)cc3c2C)cc1C | ? | 13.1µM | – | ? | ? | ?
CC1(C)Cc2c(C#N)c(NCCCO)nc(-c3ccccc3)c2CO1 | · | · | – | · | ? | –
COc1ccc(Nc2nc(-c3c(C)nc4ncccn34)cs2)cc1 | · | ? | -97.8 | · | ? | 11.2µM
CCN(CC(=O)Nc1cccc(OC)c1)C(=O)C1CC(=O)N(Cc2ccccc2Cl)C1 (stereo not drawn) | · | · | – | · | · | ·
Cc1cc(C)cc(NC2=C(c3ccccc3)C(=O)c3ccccc32)c1 | – | · | – | – | · | ·
O=C(NNC(=O)c1cccs1)c1ccc2ccccc2c1 | – | – | – | – | 1.7µM | –
C/C(=N\Nc1nc(N)cc(Cl)n1)c1ccc(F)cc1 | · | – | – | · | – | ?
CN(C)CCCN(C(=O)c1ccc(S(=O)(=O)N2CCOCC2)cc1)c1nc2cc3c(cc2s1)OCO3 | · | ? | – | · | – | –
CC(=O)Oc1c(C)c(OC(C)=O)c2c(c1C(C)=O)OC1CC(=O)C(C(C)=O)=C(O)C21C (stereo not drawn) | · | 8.3µM | – | · | 12µM | –
O=C(CSc1nnc(-c2ccncc2)n1-c1ccccc1)Nc1ccc(F)cc1 | – | · | – | · | · | ·
COc1ccc(C(=O)NC2CC3CCCC(C2)N3Cc2ccccc2)cc1OC (stereo not drawn) | · | – | – | · | – | –
Cc1nc2nc(SCC(=O)NCc3ccccc3)nn2c(C)c1Cc1ccccc1Cl | – | · | – | – | · | ·
Cc1ccc(N2C(=O)N3[C@H](c4ccc(Cl)cc4)[C@@H]4C(=O)N(C5CCCCC5)C(=O)[C@@H]4[C@]3(Cc3ccccc3)C2=O)cc1 | · | ? | – | · | 3.7µM | ?
SMILES | Lassa entry inh | Pf growth 48h | HCMV antiviral | MARV entry inh | Pf growth 96h | HCV inh
Cc1ccc(Nc2cc(C)c3c(O)cccc3n2)cc1C | · | 2.6µM | – | · | 2.6µM | ?
Cc1ccc([C@@H]2CC=C(C(=O)O)[C@H](c3ccc(F)cc3)N2S(=O)(=O)c2ccc(C)cc2)cc1 | · | – | – | · | – | –
Cn1c2ccccc2c(=O)c2cc(C#CC3=CCCCC3)ccc21 | · | ? | – | · | ? | ?
O=C(Nc1cccc(C(F)(F)F)c1)C1CCN(S(=O)(=O)c2cccc3nsnc23)CC1 | – | · | ? | ? | · | ·
NS(=O)(=O)c1ccc(NC(=O)/C=C/c2cn(-c3ccccc3)nc2-c2cccc(Cl)c2)cc1 | ? | 10.4µM | ? | ? | – | ?
Cc1ccc(-n2ncc(C(=O)NCCN3CCOCC3)c2C2CCN(C(=O)OC(C)(C)C)CC2)c(C)c1 | – | · | – | · | · | ·
Cc1csc(NC(=O)CCn2c(=O)oc3ccccc32)n1 | – | – | – | – | · | –
CC(Oc1cccc(Cl)c1)C(=O)Nc1cc(S(=O)(=O)N2CCCCC2)ccc1N1CCOCC1 (stereo not drawn) | ? | 10.4µM | – | ? | 10.4µM | ?
CCOc1ccc(CCNC(=O)COC(=O)/C=C/c2ccc(OCC#N)c(OC)c2)cc1OCC | – | – | – | – | – | –
O=C(Nc1ccc2c(c1)OCO2)C1CC(c2ccccc2Cl)=NO1 (stereo not drawn) | – | – | – | ? | – | –
CCN(CC)CCCNc1oc(-c2cccc(Cl)c2)nc1C#N | – | ? | – | 16µM | – | ?
CCc1ccccc1NC(=O)Cn1c(=O)oc2ccccc21 | – | · | – | · | · | ·
O=C(CSCc1ccccc1)N=Nc1c(O)[nH]c2ccccc12 | ? | – | – | ? | – | –
Cc1cc2oc3c(c(=O)c2cc1C)C(c1ccc(F)cc1)N(CCCN1CCOCC1)C3=O (stereo not drawn) | · | 12µM | – | · | 10µM | ?
Cc1cccc(CN2CCc3c(OCC(=O)N4CCCc5ccccc54)cccc3C2=O)c1 | 4.47µM | 11.7µM | – | ? | ? | ?
CCOC(=O)c1c(C2CC2)csc1NC(=O)COC(=O)c1ccc[n+]([O-])c1 | – | – | – | – | – | ?
CCc1nc2ccc(C(=O)Nc3ccc(OC)c(OC)c3)cn2c1N(C)Cc1ccc(N(C)C)cc1 | · | · | – | · | · | ·

High-throughput results from PubChem BioAssay.
